Results published in the supplement of paper PMC10338343.
± gives the standard deviation.

These sequences were tested on MILI (PIWIL2) piRISC loaded with piRNA #1 (26 nt) (assay: pre-steady-state target cleavage rate (min^-1); guide: piRNA #1 5'p-UGAGGUAGUAGGUUGUAUAGUAUCCA; MIWI and MILI are mouse PIWI proteins and EfPiwi is from a freshwater sponge; tags in brackets are library labels; higher = faster piRNA-guided slicing of the target). Settings: auxiliary factor: 500 nM mouse GTSF1.
Outline: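 For Cleave-'n-Seq, a transcribed, DNA-blocked target RNA library […] met 1 nM active affinity-purified piRISC with one synthetic guide at 33 °C for 0–8 or 0–960 min in HEPES–potassium acetate buffer, with or without 500 nM GTSF1 partner protein. Uncleaved targets were sequenced and normalised to depth and weakly complementary targets, with three trials pooled and k3 capped at 0.0001 min^-1. A burst-and-steady-state fit supplied the pre-steady-state cleavage rate.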
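Also: 1 nM active piRISC with 0.1 nM target library at 33 °C single turnover.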

Sequence | pre-steady-state target cleavage rate
GGAGACCUAUCAAUACAACCAACUACCUCA | 0.00756 ± 0.0033
GGAGACCUAUGAUAACAACCUACUACACUCA | 0.00558 ± 0.0031
GGAGACCUAAGUAUACAACCUUCUACCUCA | 0.00652 ± 0.0032
GGAGACCUAUGUAUACAACCUAUUACCUCA | 0.0697 ± 0.0079
GGAGACCUAUCUAUACAACCUACUUCCUGA | 0.0608 ± 0.018
GGAGACCUAUCUAAACAACCUACUAGCUCA | 0.0571 ± 0.011
GGAGACCUAUCUAAACAACCUACUUCCUCA | 0.0303 ± 0.0063
GGAGACCUUUACUAUACAACCUACUACCUCA | 0.154 ± 0.012
GGAGACCUAACUAUUGUACCUACUACCUCA | 0.00477 ± 0.0036
GGAGUGGAUACAAUACAACCUACUAGCUCA | 0.0614 ± 0.0087
GGAGACCUUACUAUACUACCUAGUACCUCA | 0.035 ± 0.0072
GGAGACCUUACGAUACAACCUACUACCUCA | 0.152 ± 0.017
GGAGUGGAUUCUAUACAACCUACAACCUCA | 0.0777 ± 0.0074
GGAGACCAUACUUUACAACGUACUACCUCA | 0.0198 ± 0.0034
GGAGACCUAUGAUAACAACCUACUACCUCC [g2:g16:cont:t1C] | 0.00493 ± 0.0021
GGAGACCUUACUAUACAACCUAGAACCUCA | 0.00842 ± 0.0033
